In paper PMC5540273 (PLoS ONE, 2017):

System: AAK1
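Note: kd values determined as follow-up on hits from a single-replicate KINOMEscan panel screen.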

| Compound | Kd |
| --- | --- |
| COc1ccc(Nc2nccc(NCCNC(=O)Nc3ccccc3F)n2)cc1 [GSK1379901] | > 10000 nM |
| Cc1cccc(-c2nc(C)cc(Nc3ccncc3)n2)n1 [GSK257997] | > 10000 nM |
| O=C(Nc1n[nH]c2cc(-c3cccc(F)c3F)ccc12)C1CC1 [SB-733894] | 2100 nM |
| Cc1cc(-c2ccc3c(c2)CC[C@@H](N[C@@H](C)c2ccccc2)C3)cnc1N.Cl [GW412617] | 3600 nM |
| CN1C(=O)C(Nc2ccc(Cl)c(C(=O)O)c2)=C(c2ccc(Cl)cc2)C1=O [SB-404290] | > 10000 nM |

System: ABL1-nonphosphorylated

| Compound | Kd |
| --- | --- |
| O=C(Nc1ccccc1)Nc1cccc(Oc2ccc3nccn3n2)c1 | 140 nM |
| Cc1ccccc1-n1cnc2c(N)ncnc21 [SKF-97510] | > 10000 nM |
| Cc1cccc(-c2nc(-c3ccc(S(C)(=O)=O)cc3)sc2-c2ccnc(NCCc3ccccc3)c2)c1 | 330 nM |
| COc1ccc(Nc2nccc(-c3cccc(NC(=O)c4cc5cc(F)ccc5[nH]4)c3)n2)cc1 [GSK1229782] | 100 nM |
| CC(=O)Nc1nc2cnc(Nc3cc(NC(=O)c4cccc(CCC#N)c4)ccc3C)nc2s1 | > 10000 nM |

System: ACVR1B

| Compound | Kd |
| --- | --- |
| Cc1ccc(NC(=O)Nc2cccc(C(F)(F)F)c2)cc1 [GSK955403] | > 10000 nM |
| Cc1csc(-c2nc(Nc3ccncc3)c3ccccc3n2)n1 [GW869640] | 39 nM |
| COc1ccc2nc(-c3cccc(C)n3)nc(Nc3ccncc3)c2c1 [GSK204919] | 150 nM |
| Cc1cccc(-c2nc(Nc3ccc4[nH]ncc4c3)c3ccccc3n2)n1 [GW857175] | 54 nM |
| Cc1cccc(-c2cc(Nc3ccncc3)c3ccccc3n2)n1 [GSK223675] | 31 nM |
| Cc1cccc(-c2nc(Nc3cccc(C(N)=O)c3)c3ccccc3n2)n1 [GW876019] | 1600 nM |
| Cc1cccc(-c2nc(Nc3ccncc3)c3ccccc3n2)n1 [GW855857] | 3.3 nM |
| Cl.c1ccc(-c2n[nH]cc2-c2ccnc(-c3ccc(CN4CCOCC4)cc3)c2)nc1 [GW776245] | 180 nM |

System: ACVR2B

| Compound | Kd |
| --- | --- |
| Fc1cccc(COc2nnc(-c3ccc4c(c3)CCO4)o2)c1 | > 10000 nM |
| Cc1c(O)cccc1Nc1ccnc2ccc(C(F)(F)F)cc12.Cl [GW466413] | 240 nM |
| Fc1cc(Cl)ccc1Nc1ccnc2cc(I)ccc12 [GW551191] | 110 nM |

System: ADCK4

| Compound | Kd |
| --- | --- |
| Cl.Oc1ccc(-c2nc(-c3ccccc3)[nH]c2-c2ccncc2)cc1 [SB-428218] | > 10000 nM |
| Cc1cc(NCC(c2ccccc2)c2ccccc2)nc(NCc2ccc(C(F)(F)F)cc2)n1 [GW497681] | 2300 nM |
| CCn1c(-c2cccnc2O)nc2cnccc21 [SB-736715] | > 10000 nM |
| Cc1c(O)cccc1Nc1ccnc2ccc(C(F)(F)F)cc12.Cl [GW466413] | 510 nM |
